proKLK7 act = proKLK7 (human) activation, primary screen. purified proKLK7, EDANS-DABCYL substrate fluorescence; 100% is mature enzyme control, 0% vehicle. hit rate 0.9% among 370,000. P49862. activation, % at 7 µM;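 active = activation above the mean of all tested compounds plus 3 SD, computed per campaign excluding outliers beyond control limits, cut at about 13% in these data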
DSG3 Ab inh = inhibitors of pemphigus antibody binding to human desmoglein-3. DSG3-coupled beads, scFv-anti-DSG3-GFP binding, flow cytometry; stronger effect = lower value. P32926. AID 588358. binding (percent of control), % at 10 µM. hit rate 0.48% among 310,000;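 active = binding more than 3 SD below its plate's average and above zero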
ADAM10 inh = inhibitors of human ADAM10 | O14672 | recombinant ADAM10, EDANS/DABCYL FRET peptide cleavage, 3 h | inhibition, % at 7 µM | hit rate 0.62% among 370,000;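 active = inhibition above a per-campaign cutoff equal to the mean of compounds falling between control-based bounds plus 3 SD, cut at about 20% in these data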;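 note: 0% = DMSO wells while the 100% control is not disclosed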
rCAG RNA binder = binds r(CAG) RNA repeats. r(CAG) RNA repeat, TO-PRO-1 dye displacement fluorescence. inhibition, % at 3 µM. hit rate 1.3% among 370,000. AID 651821;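 active = inhibition above the plate cutoff, the mean of all test compounds on that plate plus 3 SD, cut at about 35% in these data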;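 note: 0% = DMSO alone and 100% = 100 µM mitoxantrone as full dye displacement; higher means more dye released from RNA so lower well fluorescence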
ADAM17 inh = inhibits human ADAM17; P78536; inhibition, % at 6.95 µM; recombinant ADAM17, EDANS/DABCYL FRET peptide cleavage; hit rate 0.83% among 370,000;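 active = inhibition above the mean of compounds lying between control limits plus 3 SD, set per campaign, cut at about 8.5% in these data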;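 note: 0% = DMSO-only wells as the low control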
Target sequence (P78536 215-824 limits assumed): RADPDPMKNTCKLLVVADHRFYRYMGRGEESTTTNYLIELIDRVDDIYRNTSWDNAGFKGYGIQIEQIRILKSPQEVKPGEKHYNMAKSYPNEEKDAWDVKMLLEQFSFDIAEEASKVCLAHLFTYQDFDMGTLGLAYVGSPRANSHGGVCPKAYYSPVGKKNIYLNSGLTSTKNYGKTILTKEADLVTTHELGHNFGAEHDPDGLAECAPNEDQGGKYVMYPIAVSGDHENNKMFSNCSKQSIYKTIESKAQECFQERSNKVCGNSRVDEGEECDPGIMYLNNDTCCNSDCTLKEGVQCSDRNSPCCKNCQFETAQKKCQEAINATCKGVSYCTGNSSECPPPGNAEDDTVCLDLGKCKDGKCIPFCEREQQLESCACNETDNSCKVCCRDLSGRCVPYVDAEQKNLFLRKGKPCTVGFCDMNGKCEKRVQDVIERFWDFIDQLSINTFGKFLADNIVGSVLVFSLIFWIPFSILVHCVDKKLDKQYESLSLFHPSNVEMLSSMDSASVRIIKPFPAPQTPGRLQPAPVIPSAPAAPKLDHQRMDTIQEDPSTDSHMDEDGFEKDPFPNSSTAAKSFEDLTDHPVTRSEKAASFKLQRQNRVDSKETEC
MPTP inh = blocks calcium-induced mitochondrial swelling. isolated mouse mitochondria, Ca2+ swelling absorbance, 30 min. hit rate 1.4% among 360,000. AID 602449. inhibition, % at 10 µM;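 active = inhibition of 50% or more, scaled per plate between neutral and stimulator controls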;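 note: 0% = DMSO wells given calcium and 100% = 1 mM EGTA wells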
Rh123 counter = Rhodamine 123 counter-screen of mitochondrial pore hits; shares compounds with MPTP inh; isolated mitochondria, membrane potential, Rhodamine 123 fluorescence; inhibition, % at 10 µM; hit rate 78% among 5,000; AID 624504; in the data active = inhibition above about 22%;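 note: 0% = DMSO vehicle and 100% = positive control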
MPTP abs DR = dose response confirmation of mitochondrial permeability transition pore inhibitors; shares compounds with MPTP inh; isolated mitochondria swelling, absorbance; IC50, µM; hit rate 58% among 780; in the data active = IC50 below about 20 µM
MPTP cs DR = MPTP inhibitor counter-screen activity, dose response; shares compounds with MPTP inh; isolated mitochondria counterscreen, fluorescence read-out; IC50, µM; hit rate 49% among 780; in the data active = IC50 below about 80 µM
Numbers without * were called inactive. Rows were chosen to be rich in hits. Some 4.7% of all compounds tested hit in one or more screens of this group.

`c1ccc(-c2ccccc2C2Cc3nnccc3CN2)cc1` (centres undefined) gave proKLK7 act 0, ADAM10 inh -7, rCAG RNA binder 9 and ADAM17 inh -1.
COc1ccccc1CNS(=O)(=O)CCNC(=O)c1ccccc1 was read as proKLK7 act 0, DSG3 Ab inh 105, ADAM10 inh -12, rCAG RNA binder -4, ADAM17 inh -2 and MPTP inh 0.
Screening CCc1nc2c(OCc3ccc(F)cc3)cccn2c1N(C)C(=O)COc1ccccc1 returned proKLK7 act 1, ADAM10 inh 0, rCAG RNA binder 3, ADAM17 inh -2 and MPTP inh 0.
For O=C(Nc1cccc(C(F)(F)F)c1)N1CCN(C(=O)Nc2cccc(C(F)(F)F)c2)CC1 the results were proKLK7 act 0, DSG3 Ab inh 102, ADAM10 inh 2, rCAG RNA binder 0, ADAM17 inh -5, MPTP inh 64* and Rh123 counter 71*.
CCOc1cc(/C=C(/C#N)c2nc3ccccc3[nH]2)ccc1Oc1ccc([N+](=O)[O-])cn1 was read as proKLK7 act 0, DSG3 Ab inh 95, ADAM10 inh -21, rCAG RNA binder 9, ADAM17 inh -13, MPTP inh 83* and Rh123 counter 45*.
`CCCCNc1cc(C)nc(NCc2ccccc2)n1` gave DSG3 Ab inh 116, MPTP inh 104* and Rh123 counter 131*.
For OC(c1ccccc1)C(O)c1ccccc1 (centres undefined) the results were proKLK7 act -1, DSG3 Ab inh 91*, ADAM10 inh 4, rCAG RNA binder 13, ADAM17 inh -3 and MPTP inh -2.
For COc1cccc(OCc2cc(C(=O)N3CCC(c4ccncc4)CC3)no2)c1 the results were proKLK7 act 0, DSG3 Ab inh 97, ADAM10 inh 5, rCAG RNA binder -3, ADAM17 inh 2, MPTP inh 80* and Rh123 counter 75*.
Screening O=C(Nc1nc2ncccn2c1-c1ccccc1)C1CC1 returned proKLK7 act 12, ADAM10 inh inactive, rCAG RNA binder 2 and ADAM17 inh -178.
Screening O=C(Nc1ccc(Cl)cc1)OCc1cn(-c2ccc(Cl)cc2)nn1 returned proKLK7 act 0, ADAM10 inh 2, rCAG RNA binder -1, ADAM17 inh 0, MPTP inh 85* and Rh123 counter 83*.
`CC(=O)c1cccc(NC(=O)C(C)OC(=O)c2cc(C)oc2C)c1` (centres undefined) gave proKLK7 act 1, DSG3 Ab inh 102, ADAM10 inh -3, rCAG RNA binder -1, ADAM17 inh 6 and MPTP inh 0.
`Cc1nc(Nc2ccc(Cl)c(Cl)c2)sc1C(=O)Nc1ccccc1` gave proKLK7 act -4, DSG3 Ab inh 102, ADAM10 inh -1, rCAG RNA binder 18, ADAM17 inh 4, MPTP inh 82* and Rh123 counter 64*.
For COc1ccc(Nc2nc(N)c([N+](=O)[O-])c(N3CCCC3)n2)cc1 the results were proKLK7 act -1, DSG3 Ab inh 100, ADAM10 inh 1, rCAG RNA binder 1, ADAM17 inh 1 and MPTP inh 1.
Cc1cc(C)n2nc(SCC(=O)c3ccccc3)nc2n1 was read as proKLK7 act -1, DSG3 Ab inh 100, ADAM10 inh 0, rCAG RNA binder -4, ADAM17 inh -4 and MPTP inh 0.
For O=C(Nc1cccc([N+](=O)[O-])c1)Nc1cccs1 the results were proKLK7 act 1, DSG3 Ab inh 95, ADAM10 inh 0, rCAG RNA binder 3, ADAM17 inh -1, MPTP inh 89* and Rh123 counter 85*.

Screening results from PubChem.
